POLH inh: qHTS for Inhibitors of Polymerase Eta; 390,000 compounds, 1.2% hits; AID 588591, 2011; recombinant Pol eta, fluorescent DNA replication assay; Potency, µM (series often up to 114 µM), usual class: inhibitors
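Pol eta at 10 nM preincubated with compounds 15 min at room temperature; reaction started with fluorescent substrate (50 nM final) and read kinetically at 0 and 10 min.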
POLB inh: qHTS Assay for Inhibitors of DNA Polymerase Beta | AID 485314, 2010 | P06746 | Pol beta primer extension/strand displacement, fluorescence kinetic | Potency, µM (titrated, usually from 114 µM), actives largely listed as inhibitors | 340,000 compounds, 1.3% hits
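Values derive from four-parameter Hill fits of normalized kinetic data: reads at 0 and 10 min following addition of 50 nM substrate to 10 nM Pol beta preincubated 15 min with compound.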
FEN1 inh: qHTS Assay for the Inhibitors of Human Flap endonuclease 1 (FEN1); Recombinant FEN1 flap cleavage, fluorescence, 15 min; Potency, µM (titrated, usually from 114 µM), hits mostly inhibitors; 390,000 compounds, 0.35% hits; also: nearly all actives have a fitted effect of over 65% in size
Target sequence (P39748 whole entry, looked up): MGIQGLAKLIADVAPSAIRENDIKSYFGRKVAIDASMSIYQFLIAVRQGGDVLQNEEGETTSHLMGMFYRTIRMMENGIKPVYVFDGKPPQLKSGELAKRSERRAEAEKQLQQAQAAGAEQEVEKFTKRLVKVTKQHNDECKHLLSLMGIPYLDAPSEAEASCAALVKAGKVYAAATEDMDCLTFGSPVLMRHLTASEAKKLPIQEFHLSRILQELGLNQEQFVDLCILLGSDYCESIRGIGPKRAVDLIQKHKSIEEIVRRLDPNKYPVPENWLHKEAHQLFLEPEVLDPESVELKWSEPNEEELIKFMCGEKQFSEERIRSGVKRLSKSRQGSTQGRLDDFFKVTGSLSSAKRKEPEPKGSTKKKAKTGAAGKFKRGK
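Read-out was taken twice, immediately and after 15 min, following addition of 50 nM substrate to 10 nM FEN1 that had sat with test compound for 15 min at room temperature. Curves came from a four-parameter Hill model.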
POLK inh: qHTS for Inhibitors of Polymerase Kappa. 400,000 compounds, 0.53% hits. DNA polymerase kappa (Homo sapiens), Q9UBT6. purified Pol kappa, fluorescent DNA synthesis assay, 10 min. AID 588579, 2011. Potency, µM (doses to about 107 µM), actives largely listed as inhibitors
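First, compounds were pin-transferred onto 10 nM Pol kappa. After 15 min at room temperature, substrate was added to 50 nM final. Fluorescence was then measured kinetically at 0 and 10 min.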
TDP1 block: qHTS Assay for Inhibitors of Tyrosyl-DNA Phosphodiesterase (TDP1) | Tyrosyl-DNA phosphodiesterase 1 (Homo sapiens), Q9NUW8 | 350,000 compounds, 0.28% hits | recombinant TDP1, AlphaScreen DNA substrate cleavage | Potency, µM (top dose mostly 130 µM), hits mostly inhibitors; also: nearly all actives have a fitted effect of over 40% in size
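E. coli-derived human Tdp1, 1 nM final. Cpd preinc 15 min RT; substrate 15 nM final, 5 min RT; AS bead mix 10 ug/ml final, 10 min RT. Signal loss = tyrosine-FITC cleavage. No-enzyme wells = max signal.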
Pol iota inh: qHTS for Inhibitors of Polymerase Iota | DNA polymerase iota (Homo sapiens), Q9UNA4 | Pol iota fluorescent replication assay, 10 min | Potency, µM (series often up to 115 µM), actives largely listed as inhibitors | 390,000 compounds, 1% hits
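Pol iota at 10 nM preincubated 15 min with compounds at room temperature; reaction started with fluorescent substrate, 50 nM final. Fluorescence read kinetically at 0 and 10 min; buffer-only wells as negative control.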
Hits are given with their value; - = inactive; ? = inconclusive; . = no result given; [ ] = remark or other dose. Rows were chosen to be rich in hits. Some 2.4% of all compounds tested hit in one or more screens of this group. Calls follow the shape of the dose curve; as a rule, active = well fitted curve in the direction sought with a large enough effect; inconclusive = small, poorly fitted or top-dose-only effect, or another doubt; inactive = no such curve, though single readings can be large; an effect the other way counts as inactive or inconclusive.

SMILES	POLH inh	POLB inh	FEN1 inh	POLK inh	TDP1 block	Pol iota inh
CCn1cc(CN2CCC(n3nccc3NC(=O)c3ccc4c(c3)OCO4)CC2)c(C)n1	-	-	-	-	1.8µM	-
CNc1cccc(S(=O)(=O)N2CCCN(S(=O)(=O)c3ccc4c(c3)OCCO4)CC2)c1	.	.	.	.	-	.
CCOc1cc2sc(N3CCC(C(=O)Nc4ccc(C(C)C)cc4)CC3)nc2cc1Br	-	-	-	-	-	?
O=C(O)CN1C(=O)/C(=C\c2cc(Br)ccc2OCc2ccccc2Cl)SC1=S	40µM	32µM	?	-	.	?
COc1ccc(CN(Cc2ccccc2)C(=O)c2ccccc2O)cc1	.	.	.	.	11µM	.
O=S1(=O)N=C(Oc2cccc(-c3ccccc3)c2)c2ccccc21	.	.	.	.	-	.
Brc1cccc[n+]1CCCC[n+]1ccccc1Br	.	.	79.4µM	-	.	?
Cc1cc(O)c(-c2cc(C(=O)Nc3cccnc3)[nH]n2)cc1C	-	-	-	-	-	-
O=C(CNC(=O)c1ccc([N+](=O)[O-])cc1)OC(C(=O)Nc1cc(C(F)(F)F)ccc1Cl)c1ccccc1 (stereo unspecified)	.	.	.	.	-	.
[O-][n+]1nc2ccccc2c2ccccc21	-	.	-	-	.	-
NC(=O)c1c(NC(=O)COC(=O)c2ccc(O)c(Cl)c2)sc2c1CCCC2	50µM	.	?	-	-	?
O=[N+]([O-])c1cc(CN2CCN(c3ccccc3)CC2)c(O)c2ncccc12	-	-	-	-	-	-
O=C1N=c2ccccc2=C1c1sc(=S)n(NC(=O)c2cccc(O)c2)c1O	?	-	-	-	-	?
CCN(CC)C(=O)[C@H]1CC(CC(=O)NCCCn2ccnc2)C(=O)N2CCc3c([nH]c4ccccc34)[C@]12C (stereo partly specified)	-	.	-	-	-	-
Cc1oc(-c2ccc(C(=O)NCCC(C)C)cc2)nc1CS(=O)(=O)c1ccccc1	-	?	-	-	-	-
N#CN=c1snc(-c2ccccc2Cl)n1-c1ccc(F)cc1	.	.	-	-	.	-
COc1ccccc1N(C(=O)CCl)c1cn(C(C)=O)c2ccccc12	45µM	-	-	-	-	-
Cc1ccc(N(CCC#N)C(=O)CSc2ccc3c(c2)OCCO3)cc1	-	-	-	-	-	-
CCc1nnc(NS(=O)(=O)c2ccc(NC(=O)/C=C/c3ccc(OC)cc3OC)cc2)s1	?	56.2µM	-	?	-	?
COc1ccc(C2CC(=O)c3cc(-c4nc(-c5cccc([N+](=O)[O-])c5)cs4)c(=O)n(-c4ccc(C)c(C)c4)c3C2)cc1 (stereo unspecified)	-	-	-	-	-	-
COc1cc(/C=C2/NC(=O)NC2=O)cc(Br)c1OCc1ccc(C(=O)O)cc1	-	-	-	-	71µM	-
O=C(CSc1nc(-c2ccccc2)no1)N1CCN(c2ccccc2F)CC1	-	-	-	-	-	89.1µM
CC(=O)NC1=NN(C(C)=O)C(C)(c2ccccc2)S1 (stereo unspecified)	-	7.08µM	-	-	.	-
O=S(=O)(Nc1cccc(-c2ccc(N3CCOCC3)nn2)c1)c1ccc(F)cc1F	-	-	-	-	-	-
Cc1cccc2c(/C=C/c3ccc(N(C)C)cc3)ccnc12	.	.	?	-	.	?
SMILES	POLH inh	POLB inh	FEN1 inh	POLK inh	TDP1 block	Pol iota inh
CC(O)[C@@H](O)[C@H]1CNc2nc(N)[nH]c(=O)c2N1 (stereo partly specified)	-	-	.	.	-	-
O=C(O)c1ccc(S(=O)(=O)N2CCN(c3ccccn3)CC2)cc1	-	-	-	-	-	-
Cc1ccc(S(=O)(=O)N2CCN(C(=O)c3cccc(-n4cccc4)c3)CC2)cc1	18µM	.	-	79µM	-	22µM
CCn1c2ccccc2c2nnc(SCc3ccc(C(=O)OC)o3)nc21	-	35µM	-	-	-	-
Oc1cc2c(c(Cl)c1O)CCNC[C@H]2c1ccccc1	.	.	.	-[19.4 µM]	-	.
CCC(C(=O)OCC(=O)c1ccc(OC)cc1OC)c1ccccc1 (stereo unspecified)	32µM	.	-	-	?	?
O=C(COC(=O)/C=C/c1ccc(Br)o1)Nc1ccccc1F	.	25µM	.	.	16µM	.
CC(C)CCN1C(=O)c2ccc(C(=O)Nc3ccc(Br)cc3C(=O)O)cc2C1=O	32µM	-	-	-	-	?
O=C(N/N=C/c1ccc2nccnc2c1)c1ccc(Br)cc1	-	?	-	-	.	-
CCOC(=O)c1cc(-c2ccccc2C)nn1Cc1cc(CC)no1	-	.	-	-	56µM	-
COc1ccccc1C(=O)Nc1ccnn1C1CCN(Cc2ccccc2OCCO)CC1	-	-	-	-	-	-
O=C(c1csnn1)N1CCC2(CCCN(Cc3ccccc3)C2)CC1	.	.	.	-	.	.
COc1ccc(/C=C2/CCc3ccccc3C2=O)cc1OC	-	-	-	-	-	-
COc1ccc(NCc2ccc([N+](=O)[O-])s2)cc1	-	22µM	-	-	-	-
N#CC1=C(N)SC(N)=C(C#N)C1c1ccoc1	.	7.1µM	.	.	.	.
COC/C=C/C1=CC2=CC(=O)C(C)(OC(=O)c3cnc4ccccc4n3)C(=O)C2=CN1CCc1c[nH]c2ccccc12 (stereo unspecified)	.	.	.	.	-[12.3 µM]	.

Screening data as filed in PubChem.
